Laboratory results as given in PubChem BioAssay (NCATS).
Inconclusive results are not listed. Active and inactive are the calls of the source. The call rests on the fitted dose curve; in most records, active means well fitted curve in either direction with a large enough effect (not every such curve was filed as active); inconclusive means small, poorly fitted or top-dose-only effect, or another doubt; inactive means flat fitted curve, though single readings scatter.

target: Mitogen-activated protein kinase 10 (Mus musculus) (UniProt Q61831); assay: JNK3 AlphaScreen Assay (AID 530); settings: JNK3 lysate, c-Jun phosphorylation; series mostly up to 57.1 µM; activity change, negative = inhibition: at the top concentration;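 further: kinase came from lysate of stimulated human HepG2 cells; signal reports phosphorylation of biotinylated GST-cJun 1-79 at Ser73 with 10 µM ATP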
In short: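 Kinase buffer: 20 mM Tris-HCl pH 7.6, 10 mM MgCl2, 1 mM DTT, 0.1 mM Na3VO4, 0.01% Tween-20; ATP 10 uM. Substrate biotin-GST-cJun(1-79), enzyme from activated HepG2 lysates. Detection by Ser73 phospho-antibody AlphaScreen.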
On the % scale 0 is the no-effect control and ±100 the full control effect.

Structure (SMILES)	Potency	activity change, negative = inhibition
CN1CCCC[C@@H]1CCN1c2ccccc2Sc2ccc(S(C)=O)cc21 (some centres undefined)	inactive	–
CN(Cc1ccco1)c1ccnc(-c2cccc(NS(C)(=O)=O)c2)n1	–	-3.32% (inactive)
Cc1cccc(CNc2ncncc2-c2ccccc2C(F)(F)F)c1	–	0.378% (inactive)
COc1ccccc1-c1ccc2ncnc(N(C)C)c2c1	–	0.151% (inactive)
COc1cccc(Nc2ncc3nc(C)c(=O)n(CCC#N)c3n2)c1	–	-13.6% (inactive)
Cn1cccc1C(=O)N1CCC2(CC1)CN(Cc1cc(C(F)(F)F)cc(C(F)(F)F)c1)C2	–	-2.91% (inactive)
COc1ccc2[nH]cc(CCNc3ncnc4ccc(-c5ccc(C(=O)N(C)C)cc5)cc34)c2c1	–	-19.5% (inactive)
CN(C)Cc1ccccc1-c1ccc2ncnc(NCc3ccccc3)c2c1	–	2.49% (inactive)
Cc1cccc(CNc2cc(-c3ccc(C(=O)N(C)C)cc3)ncn2)c1	–	-7.68% (inactive)
COc1ccc2[nH]cc(CCNc3cc(-c4ccoc4)ncn3)c2c1	–	-22.5% (inactive)
Cc1cccc(CNc2ccnc(-c3ccc(C(=O)N(C)C)cc3)n2)c1	–	-3.62% (inactive)
CN(C)Cc1ccccc1-c1nc(N(C)Cc2ccco2)c2ccccc2n1	–	2.82% (inactive)
Cc1cccc(CNc2nc(-c3ccoc3)nc3ccccc23)c1	–	-3.91% (inactive)
Cc1occc(=O)c1O	–	-8.64% (inactive)
CC1=CC(=O)CC(C)(C)C1(O)/C=C/C(C)=C\C(=O)O (centres undefined)	–	0.921% (inactive)
CNc1nc(-c2ccccc2OC)nc2ccccc12	–	-1.06% (inactive)
COc1ccccc1-c1cncnc1NCc1cccc(C)c1	–	5.85% (inactive)
CC(=O)N1CCC2(CC1)CCN(c1ccncc1)CC2	–	-2.06% (inactive)
Cc1nc2cnc(N(C)C)nc2n(Cc2cccs2)c1=O	–	3.98% (inactive)
c1ccc2c(Nc3ccncc3)nc(-c3ccoc3)nc2c1	–	-21.9% (inactive)

Structure (SMILES)	Potency	activity change, negative = inhibition
COCC(=O)N1CCC2(CCN(Cc3ccncc3)CC2)CC1	–	-3.18% (inactive)
CS(=O)(=O)Nc1cccc(-c2nc(N3CCOCC3)c3ccccc3n2)c1	–	-0.406% (inactive)
COS(C)(=O)=O	–	7.12% (inactive)
Cc1cccc(CNc2nc(-c3cccc(NS(C)(=O)=O)c3)nc3ccccc23)c1	–	2.74% (inactive)
CNc1ncnc2ccc(-c3ccccc3OC)cc12	–	-2.93% (inactive)
N#CCCn1c(=O)cnc2cnc(N3CCNCC3)nc21	–	4.37% (inactive)
CC(C)NC(=O)N1CCC2(CC1)CCN(C(=O)c1cnccn1)CC2	–	9.18% (inactive)
COc1ccc2[nH]cc(CCNc3ncnc4ccc(-c5ccccc5CN(C)C)cc34)c2c1	–	-12.6% (inactive)
COCCNc1nc(-c2cccc(OC)c2)nc2ccccc12	–	1.96% (inactive)
CN(C)c1ccc(-c2cc(NCc3cccnc3)ncn2)cc1	–	-13.4% (inactive)
COc1ccc2[nH]cc(CCNc3ncncc3-c3ccccc3CN(C)C)c2c1	–	-0.48% (inactive)
Cc1ccccc1-c1nc(-n2ccnc2)c2ccccc2n1	–	-0.0976% (inactive)
COc1ccccc1CNc1ccnc(-c2ccccc2C(F)(F)F)n1	–	6.82% (inactive)
COc1ccccc1-c1nc(NCc2cnc(C)cn2)c2ccccc2n1	–	-16% (inactive)
COc1ncc2nc(-c3ccc(Cl)cc3)c(=O)n(-c3ccccc3)c2n1	–	1.64% (inactive)
COCCNc1ncnc2ccc(-c3ccccc3CN(C)C)cc12	–	3.9% (inactive)
COc1ccc(C(=O)N2CCC3(CCN(C(=O)Nc4cccc(F)c4)CC3)CC2)cc1	–	-4.25% (inactive)
Cc1cccc(CNc2ccnc(-c3ccccc3CN(C)C)n2)c1	–	-1.85% (inactive)
CN1[C@@H]2CC[C@H]1CC(OC(=O)[C@@H](O)c1ccccc1)C2 (some centres undefined)	inactive	–
